# Experimental data reported in PubChem BioAssay (Tox21).
# Records with an inconclusive call do not appear. Values without a mark were called inactive. Calls of active or inactive are those of the source. Calls come from the whole dose curve; as a rule, active = well fitted inhibition curve with a large enough effect in the repeat runs; inconclusive = weak or mixed curves; inactive = flat fitted curve, though single readings scatter.
# Biological target: Voltage-gated inwardly rectifying potassium channel KCNH2 (Homo sapiens) (UniProt Q12809)
# Sequence (Q12809 whole entry, looked up): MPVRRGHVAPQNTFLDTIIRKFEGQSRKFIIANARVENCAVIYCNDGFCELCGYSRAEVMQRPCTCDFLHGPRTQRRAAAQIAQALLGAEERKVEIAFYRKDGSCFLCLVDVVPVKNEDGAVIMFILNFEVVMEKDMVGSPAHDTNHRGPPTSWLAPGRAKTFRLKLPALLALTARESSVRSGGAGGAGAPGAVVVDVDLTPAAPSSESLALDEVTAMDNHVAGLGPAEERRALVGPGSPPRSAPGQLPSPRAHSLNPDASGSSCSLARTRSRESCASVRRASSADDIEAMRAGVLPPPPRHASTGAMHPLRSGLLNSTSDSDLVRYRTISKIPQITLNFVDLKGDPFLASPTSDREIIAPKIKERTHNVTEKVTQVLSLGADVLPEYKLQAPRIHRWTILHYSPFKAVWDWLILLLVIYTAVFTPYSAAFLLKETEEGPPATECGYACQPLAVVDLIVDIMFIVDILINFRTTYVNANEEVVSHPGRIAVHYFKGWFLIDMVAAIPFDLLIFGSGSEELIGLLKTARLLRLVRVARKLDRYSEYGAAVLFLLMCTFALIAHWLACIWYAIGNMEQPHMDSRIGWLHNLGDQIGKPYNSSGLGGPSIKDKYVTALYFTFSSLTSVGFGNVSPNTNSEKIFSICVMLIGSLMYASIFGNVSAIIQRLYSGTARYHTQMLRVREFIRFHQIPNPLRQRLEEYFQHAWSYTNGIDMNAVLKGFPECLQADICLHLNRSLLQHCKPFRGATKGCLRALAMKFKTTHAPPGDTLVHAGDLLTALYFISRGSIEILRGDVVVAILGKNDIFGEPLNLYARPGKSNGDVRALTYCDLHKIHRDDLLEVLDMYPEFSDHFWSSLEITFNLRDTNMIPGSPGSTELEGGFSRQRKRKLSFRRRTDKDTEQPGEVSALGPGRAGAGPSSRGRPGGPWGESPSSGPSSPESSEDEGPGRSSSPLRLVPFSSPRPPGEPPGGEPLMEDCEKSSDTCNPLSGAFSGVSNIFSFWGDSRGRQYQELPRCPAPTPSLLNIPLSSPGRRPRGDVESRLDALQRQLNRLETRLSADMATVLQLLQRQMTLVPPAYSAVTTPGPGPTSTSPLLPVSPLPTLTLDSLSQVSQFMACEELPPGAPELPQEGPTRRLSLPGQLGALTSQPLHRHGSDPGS
# Experiment: Human Ether-a-go-go-Related Gene (hERG) channel small molecule antagonists: fluorescence cell-based qHTS assay (AID 1671200); note: nearly all actives have a fitted effect of over 50% in size
# Conditions: hERG-U2OS cells, FluxOR thallium flux fluorescence; series mostly up to 76.8 µM; activity change, negative = inhibition: at the top concentration
# From the text: National Center for Advancing Translational Sciences [NCATS]
# U.S. Environmental Protection Agency [EPA]
# National Institutes of Environmental Health Sciences [NIEHS]
# National Toxicology Program [NTP]
# U.S. Food and Drug Administration [FDA]
# Mutations in the hERG channel cause Long QT (LQT) syndrome. LQT syndrome is a cardiac disorder which can cause ventricle arrhythmia and sudden death. Additionally, compounds which block the hERG channel can cause acquired LQT syndrome. Several FDA approved drugs have been removed from the market due to their hERG blocking activity. A cell-based hERG channel inhibition assay can be used to screen chemical compounds that inhibit hERG channel. This assay measures hERG channel activity using thallium ions as surrogate ions to measure potassium into the cells.
# Tox21 Assay Protocol Summary:
# hERG-U2OS cells were resuspended in culture medium and dispensed into 1536-well, black wall/clear-bottom plates at 1000cells/well/3uL using a Multidrop Combi dispenser (Thermo Fisher, Waltham, MA). After plates were incubated at 37 C overnight, 3 uL of Loading Buffer provided by FluxOR II Potassium Ion Channel Assay kit (Thermo, Carlsbad, CA) was added to each well. The assay plates were then incubated at room temperature in the dark for 1h. […] After the assay plates were incubated at room temperature for 10 min, 1 uL of Stimulus Buffer provided by FluxOR II Potassium Ion Channel Assay kit was added into each well and fluorescence intensity (480nm excitation/540nm emission) was continuously measured for 2 min at 1 second intervals using a Functional Drug Screening System (FDSS) 7000EX kinetic plate reader (Hamamatsu, Japan).
# % is set by controls: 0 for no effect and ±100 for the full control effect; potency is the fitted concentration of half-maximal effect.
SMILES,"activity change, negative = inhibition",Potency
CC1(N)CCC(C(C)(C)N)CC1 (stereo not given),3.28%,–
CC(C)SCc1ccco1,-5.96% [at 35.3 µM],–
CCOC(=O)CC#N,0%,–
Cc1cc(O)c2c(c1)C(=O)c1cccc(O)c1C2=O,0.333% [at 35.3 µM],–
CCCO,2.39%,–
CCCCCCCCC(=O)OCC,1.15%,–
COC(/C=C(\C)CCC=C(C)C)OC,3.43%,–
CCCCCCCC/C=C\CCCCCCCC(=O)OC[C@@H](O)[C@H]1OC[C@H](O)[C@H]1O,1.95%,–
CCCCCCCCCCCCC1CO1 (stereo not given),-0.124%,–
CCNC(=O)NCCCOc1cccc(CN2CCCCC2)c1,1.56% [at 35.3 µM],–
O=C(c1ccc2c(c1)C(=O)OC2=O)c1ccc2c(c1)C(=O)OC2=O,0.0975%,–
Cc1ccc(C(=O)C(=O)O)cc1C,8.43% [at 35.3 µM],–
CC(C)(C)c1ccc(C=O)cc1,1.51%,–
CC(=O)OC(C)c1ccccc1 (stereo not given),4.5%,–
OCCCCCCCl,2.53%,–
CCN(CC)C(=O)C1CN2CCc3cc(OC)c(OC)cc3C2CC1OC(C)=O (stereo not given),2.41% [at 35.3 µM],–
Cc1nc(C)nc(N2C[C@@H](C)N(c3ccnc([C@@H](C)O)n3)[C@@H](C)C2)n1,2.2% [at 35.3 µM],–
CC1=NN(c2ccc(S(=O)(=O)O)cc2)C(=O)C1N=Nc1ccccc1 (stereo not given),1.05%,–
O=S1(=O)CCCC1,1.18%,–
Cn1c(=O)c2c(ncn2CC2OCCO2)n(C)c1=O,2.12% [at 35.3 µM],–

SMILES,"activity change, negative = inhibition",Potency
CC(C)COC(=O)CC(C(=O)OCC(C)C)S(=O)(=O)O (stereo not given),1.68%,–
C=CCOc1c(Br)cc(C(C)(C)c2cc(Br)c(OCC=C)c(Br)c2)cc1Br,-5.28% [at 35.3 µM],–
CC(=O)/C=C/c1ccco1,-2.1%,–
CC(CC(=O)O)CC(C)(C)C (stereo not given),-0.836%,–
NC(=O)NC(=O)Cc1ccccc1,0% [at 35.3 µM],–
CO[Si](CCCCl)(OC)OC,-1.73%,–
CC(=O)OC(C(=O)c1ccccc1)c1ccccc1 (stereo not given),-8.88%,–
NS(=O)(=O)c1ccc(Cl)c(S(N)(=O)=O)c1,1.2% [at 35.3 µM],–
C/C=C(\C)C(=O)OCC/C=C\CC,-3.21%,–
O=C(Nc1cccc(C2=NCCN2)c1)Nc1cccc(C2=NCCN2)c1,4.21% [at 15.8 µM],–
COc1ccc(OC)c(NC(=O)CC(C)=O)c1,18.3%,–
O=CN1CCOCC1,-5.48%,–
O=C(CN1CCN(Cc2ccc3c(c2)OCO3)CC1)N1c2ccccc2Sc2ccccc21,–,4.77 µM (active)
F[Si-2](F)(F)(F)(F)F,3.2%,–
CCCCCCCCCCCCCCCCI,0.683% [at 15.8 µM],–
NCCc1ccn[nH]1,-1.96% [at 35.3 µM],–
CC(C)=CC(C)(C)C,1.73%,–
COCC(=O)Nc1c(I)c(C(=O)NCC(O)CO)c(I)c(C(=O)N(C)CC(O)CO)c1I (stereo not given),-0.467% [at 35.3 µM],–
CN[C@@H]1[C@H](O)[C@H](NC)[C@H]2O[C@@]3(O)C(=O)C[C@@H](C)O[C@H]3O[C@@H]2[C@H]1O,4.93% [at 35.3 µM],–
CCOC(=O)C(C)(C)C,3.43%,–
